Laboratory results: PubChem BioAssay (Tox21)
Records with an inconclusive call do not appear. Unmarked numbers belong to inactive results. Calls follow the shape of the dose curve; as a rule, active = well fitted cell-killing curve with a large enough effect in the repeat runs; inconclusive = weak or mixed curves, or effect the other way; inactive = flat fitted curve, though single readings scatter.

Assay: Caspase-3/7 induction in HepG2 cells by small molecules, qHTS cell viability counter screen (AID 1346981); also: nearly all actives have a fitted effect of over 30% in size
Conditions: CellTiter-Fluor fluorescence, 17 h; series mostly up to 92.4 µM; activity change, negative = cytotoxicity: at the top concentration
Excerpt: U.S. Tox21 Program National Center for Advancing Translational Sciences [NCATS] NIH Chemical Genomics Center [NCGC] U.S. Environmental Protection Agency [EPA] National Institutes of Environmental Health Sciences [NIEHS] National Toxicology Program [NTP] U.S. Food and Drug Administration [FDA] Tox21 Assay Overview: Apoptosis is a process of programmed cell death and plays a central role in the development of multicellular organisms. It is a highly regulated process and induces cell death by activating caspases, which are the members of cysteine aspartic acid-specific protease (caspase) family. Caspases involved in apoptosis are classified by their mechanism of action as initiator caspases (caspase-2, -8, -9 and -10) and executioner caspases (caspase-3, -6, and -7). Inhibition of apoptosis results in number of cancers, autoimmune diseases, inflammatory diseases and viral infection. To identify small molecule compounds that induce apoptosis, a homogeneous, luminescent Caspase-Glo 3/7 assay was used. Wild type HepG2 cells were used to screen Tox21 libraries for identifying caspase-3/7 activity inducers. Also cytotoxicity of the compounds was tested in parallel by measuring the cell viability using CellTiter-Fluor assay system in the same wells.
Tox21 Assay Protocol Summary: HepG2 cells were dispensed at 2,000 per well in 5uL of culture medium into white solid bottom 1536-well plates (Corning Life Sciences, Corning, NY) using a Multidrop Combi (Thermo Scientific, Waltham, MA) dispenser. The assay plates were incubated at 37 C and 5% CO2 for 5hr, and then 23nL of compounds dissolved in DMSO and positive control were transferred using a Pintool station ([…], San Diego, CA). The assay plates were incubated at 37C and 5% CO2 for 17hr. For cytotoxicity read, after 16hr incubation at 37C, 1uL CellTiter-Fluor reagent (Promega Corporation, Madison, WI) was added to each well of the assay plates using Flying Reagent Dispenser (FRD, Aurora Discovery, San Diego, CA). After 1hr incubation at 37C and 5% CO2, the fluorescence signal was quantified using a ViewLux plate reader (PerkinElmer, Shelton, CT).
% is scaled to controls: 0 for no effect and ±100 for the full control effect.

SMILES | activity change, negative = cytotoxicity
Cc1ccc2ccc(Cl)cc2n1 | -1.29% [at 42.5 µM]
CC1COc2ccccc2N1 (stereo not given) | -0.398%
O=C(O)c1ccc(Cl)cc1Cl | 4.77%
CCCC(=O)C(C)=O | 2.49%
O=C1CC(c2ccc(Cl)cc2)CC(=O)N1 | 9.88% [at 42.5 µM]
O=P(O)(O)OP(=O)(O)O | 2.02%
CC(N)C(=O)OC(C)(C)Cc1ccc(Cl)cc1 (stereo not given) | 3.45% [at 42.5 µM]
O=C(O)Cc1ccc(Cl)cc1Cl | -2.85%
CCCCCCOC(=O)CC | 1.7%
Cc1ccccc1N=O | 0.674%
CCCCOC(=O)c1ccccc1 | 1.39%
CCOC(=O)[C@H](CCc1ccccc1)N[C@@H](C)C(=O)N1C(=O)N(C)C[C@H]1C(=O)O | 3.93% [at 42.5 µM]
COCCOCCOCCOCCOCCO | 0.232%
C[C@H](N)[C@H](O)c1cccc(O)c1 | -1.09% [at 42.5 µM]
OCCC(F)(F)C(F)(F)C(F)(F)C(F)(F)C(F)(F)C(F)(F)C(F)(F)C(F)(F)F | 0.148%
CCC(CC)CO | 1.13%
CCOCCOC(=O)/C=C/c1ccc(OC)cc1 | 11.5% [at 42.5 µM]
CCN(C)C(=O)Oc1cccc([C@H](C)N(C)C)c1 | 2.89% [at 42.5 µM]
Nc1nnc(-c2cccc(Cl)c2Cl)c(N)n1 | 0.766% [at 42.5 µM]
CC(CC=O)CCCC(C)(C)O (stereo not given) | 4.55%

SMILES | activity change, negative = cytotoxicity
CCOC(=O)CC(=O)c1ccccc1 | -1.09%
CCCCC(CC)COCCO (stereo not given) | 3.58%
COc1nccnc1NS(=O)(=O)c1ccc(N)cc1 | -2.95% [at 42.5 µM]
CC(=C(CCOC(=O)C(C)C)SSC(CCOC(=O)C(C)C)=C(C)N(C=O)Cc1cnc(C)nc1N)N(C=O)Cc1cnc(C)nc1N | 1.42% [at 42.5 µM]
ClCCCl | -1.17%
COc1cc(C(=S)N2CCOCC2)cc(OC)c1OC | 0.0294% [at 42.5 µM]
CN=C(NC#N)Nc1ccc(C2=NNC(=O)CC2C)cc1 (stereo not given) | 4.28% [at 42.5 µM]
O=C(/N=N/C(=O)OCc1ccccc1)OCc1ccccc1 | 9.42%
CC(C)OC(=O)CCCCC(=O)OC(C)C | 2.29%
CN(CCOc1ccc(NS(C)(=O)=O)cc1)CCc1ccc(NS(C)(=O)=O)cc1 | 4.36% [at 42.5 µM]
FC(F)(F)c1ccccc1-n1ccnc1 | -3.93% [at 42.5 µM]
O=S(=O)(O)c1ccc2cc(O)c(S(=O)(=O)O)cc2c1 | 0.403%
COc1ccc(Br)c(C)c1 | 5.42%
CCCCCCCCC1CCC(=O)O1 (stereo not given) | 1.64%
c1ccc2c(c1)ccc1c3ccccc3ccc21 | -14.6% [at 42.5 µM]
CCOc1cc(NC(C)=O)ccc1C(=O)OC | 1.49% [at 42.5 µM]
CC(C)CC(C)CC(C)CC(C)COC(=O)c1ccccc1C(=O)OCC(C)CC(C)CC(C)CC(C)C (stereo not given) | 0.745%
CC[C@H](C)C(=O)O[C@H]1C[C@H](O)C=C2C=C[C@H](C)[C@H](CC[C@@H](O)C[C@@H](O)CC(=O)O)[C@H]21 | 0.623%
O=C1c2ccccc2C(=O)c2cc(S(=O)(=O)O)ccc21 | -0.384%
O=Cc1ccc(Cl)c(Cl)c1 | -2.27%
